Data reported in the supplement of paper PMC10600219.
Where a name gives a salt, the structure may show the parent alone. Whole data set: some 2,800 compounds, median “cell viability relative to vehicle” near 0.98, cut for the lowest 2% near 0.45. The list comes from a sample in which the lowest values are over-represented; it also holds similar structures and randomly drawn compounds.

Each molecule was assayed on NCI-H2228 alectinib-DTP (assay: cell viability relative to vehicle (fraction of vehicle); NCI-H2228 is an ALK-positive lung cancer line and DTP means drug-tolerant persister; higher = less growth inhibition). Conditions: 100 nM; treatment time 6 days.
How it was run: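 Parental NCI-H2228 cells and drug-tolerant persister cells (made with 1000 nM of a targeted drug for 13 days) were seeded in 384-well plates. The next day, the 3114-agent TargetMol anti-cancer compound library was added at 100 nM, with DMSO as vehicle. After 6 days, ATP was read with the CellTiter-Glo 3D Cell Viability Assay. Each value is cell viability relative to vehicle-treated cells.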
With `C[C@H](O)[C@@H](O)[C@@H](O)[C@H](O)C=O` [L-(-)-Fucose] the cell viability was 1.09. For `O=C(O)c1ccc(S(=O)(=O)N(Cc2ccc(OC(F)(F)F)cc2)c2ncc(C(F)(F)F)cc2Cl)cc1`, the cell viability was 0.969. In the case of `O=C(Nc1ccc2[nH]nc(-c3ccncc3)c2c1)[C@@H]1CCN(CC(=O)N2CCN(c3ccc(-c4ncccn4)cc3)CC2)C1`, the cell viability is reported as 0.831. With `COc1ccccc1C(=O)Nc1cc2c(cc1N1CCCCC1)n(C)c(=O)n2C` the cell viability was 0.977. `CC(=O)O[C@H](CC=C(C)C)C1=CC(=O)c2c(O)ccc(O)c2C1=O` [Acetyl shikonin] was tested, and the cell viability was 1.05. For `Cc1nc(Nc2ccc(F)cc2)nc(N2CCc3ccccc3C2C)c1C` (configuration not stated) [Revaprazan hydrochloride], the cell viability was 0.852. In the case of `Cc1cc(Nc2ncc3c(n2)N(C)C(=O)N(c2cc(NC(=O)c4cccc(C(F)(F)F)c4)ccc2C)C3)n(C)n1` [Pluripotin], the cell viability is reported as 0.301. Molecule `Cc1ccc(C(=O)Nc2cccc(C(F)(F)F)c2)cc1Nc1nc(-c2cccnc2)nc2c1cnn2C` has a cell viability of 0.974. For `Cc1cc(C(=O)Nc2cccc(C(=O)Nc3cccc(C(F)(F)F)c3)c2)on1`, the cell viability was 1.1. Work on `COc1cc2nccc(Oc3ccc(NC(=O)c4cn(C(C)C)c(=O)n(-c5ccc(F)cc5)c4=O)cc3F)c2cc1OC` yielded a cell viability of 0.893. `Cc1c(CN2CCN(C(=O)[C@H](C)O)CC2)sc2c(N3CCOCC3)nc(-c3cnc(N)nc3)nc12` [Apitolisib] was tested, and the cell viability was 0.434. In the case of `COC1(c2sc3c(N4CCOCC4)nc(-c4cnc(N)nc4)nc3c2C)COC1`, the cell viability is reported as 0.496. `Cc1c(CN2CCN(S(C)(=O)=O)CC2)sc2c(N3CCOCC3)nc(-c3cnc(N)nc3)nc12` showed a cell viability of 0.514. `CONC(=O)c1ccccc1Nc1cc(Nc2cc(C)nn2C(C)C)ncc1Cl` gave a cell viability of 0.889. `CC(C)n1c(=O)n(C)c2cnc3cc(F)c(-c4ccc(OCCCN5CCCCC5)nc4)cc3c21` was tested, and the cell viability was 0.883. With `Nc1ccc(-c2ccc3ncc4ccc(=O)n(-c5cccc(C(F)(F)F)c5)c4c3c2)cn1` [Torin 2] the cell viability was 0.414. Work on `CCC(=O)N1CC[C@H](Nc2ncnc3c2CN(c2cnc(OC)c(C(F)(F)F)c2)CC3)C1` [Leniolisib] yielded a cell viability of 0.904. `COc1ccc(-c2ccc3ncc4c(c3c2)n(-c2ccc(N3CCNCC3)c(C(F)(F)F)c2)c(=O)n4C)cn1` gave a cell viability of 0.373. In the case of `CCC(=O)N1CCN(c2ccc(-n3c(=O)ccc4cnc5ccc(-c6cnc7ccccc7c6)cc5c43)cc2C(F)(F)F)CC1` [Torin 1], the cell viability is reported as 0.437. `CN(C)CCCOc1ccc(-c2ccc3ncc4c(c3c2)n(C2CCOCC2)c(=O)n4C)cn1` was tested, and the cell viability was 0.878. Work on `Cn1cc(C2=C(c3cccc(N)c3)C(=O)NC2=O)c2ccccc21` yielded a cell viability of 0.932. In the case of `Cc1nc2cccc(N)c2c(=O)n1C1CCC(=O)NC1=O` (configuration not stated) [Avadomide], the cell viability is reported as 0.982. `O=C([O-])CN(CCN(CC(=O)[O-])CC(=O)O)CC(=O)[O-].[Na+].[Na+].[Na+]` [Edetate Trisodium] gave a cell viability of 1.15. Molecule `O=C(NO)c1cnc(NC2(c3ccccc3)CC2)nc1` has a cell viability of 1.01. With `C=CC(=O)Nc1cccc(Oc2nc(Nc3ccc(N4CCN(C)CC4)c(F)c3)nc3[nH]ccc23)c1` [Avitinib] the cell viability was 0.747. In the case of `O=C(O)c1ccc2c(c1)C(=O)c1ccccc1C2=O`, the cell viability is reported as 1.08. `O=c1cc(-c2ccc(O[C@@H]3O[C@H](CO)[C@@H](O)[C@H](O)[C@H]3O)cc2)oc2cc(O)c([C@@H]3O[C@H](CO)[C@@H](O)[C@H](O)[C@H]3O[C@@H]3OC[C@H](O)[C@H](O)[C@H]3O)c(O)c12` [Vaccarin] showed a cell viability of 0.919. With `C[C@H]1COC2(CCN(c3nc(=O)c4cc(C(F)(F)F)cc([N+](=O)[O-])c4s3)CC2)O1` the cell viability was 1.05. `CC(=O)NC(Cc1ccccc1)C(=O)O` (configuration not stated) [Afalanine] showed a cell viability of 0.984. Work on `COC[C@H](NC(=O)c1cnc(C)s1)C(=O)N[C@@H](COC)C(=O)N[C@@H](Cc1ccccc1)C(=O)[C@@]1(C)CO1` [Oprozomib] yielded a cell viability of 0.371. Work on `CC(NC(=O)C(Cc1ccccc1)NC(=O)OCc1ccccc1)C(=O)CF` (configuration not stated) yielded a cell viability of 0.979. `Cc1cc(F)c(C(=O)Nc2cccc(-c3nncn3C(C)C)n2)cc1-n1cnc(C2CC2)c1` [Selonsertib] gave a cell viability of 0.918. In the case of `O=c1[nH]c(=O)n([C@@H]2O[C@H](CO)[C@@H](O)[C@H]2O)cc1F` [5-Fluorouridine], the cell viability is reported as 0.837. `Cn1nccc1Nc1nccc(-c2cc3c(s2)C(C)(C)N(CCN2CCOCC2)C3=O)n1` was tested, and the cell viability was 1.06. In the case of `Cc1nc(-c2cn3c(n2)-c2ccc(-c4cnn(C(C)(C)C(N)=O)c4)cc2OCC3)n(C(C)C)n1` [Taselisib], the cell viability is reported as 0.425. With `CC(C)n1ncnc1-c1cn2c(n1)-c1ccc(O[C@@H](C)C(N)=O)cc1OCC2` the cell viability was 0.717. Molecule `O[C@H]1[C@H]2c3cc4c(cc3CN3CCC(=C[C@@H]1O)[C@H]23)OCO4` [Lycorine chloride] has a cell viability of 0.966. `CC(=O)N[C@H]1CSSC[C@@H](C(N)=O)NC(=O)[C@H](C(C)C)NC(=O)[C@H](C)NC(=O)[C@H](Cc2c[nH]cn2)NC1=O` [Exherin trifluoroacetate] was tested, and the cell viability was 1.11. `COc1cc2c(NC3CCN(C(C)C)CC3)nc(C3CCCCC3)nc2cc1OCCCN1CCCC1` was tested, and the cell viability was 1.15. With `N[C@@H](CCCCNC(=O)C(F)(F)F)C(=O)O` [N-6-Trifluoroacetyl-L-lysine] the cell viability was 0.966. Work on `Cc1ncc(NC(=O)c2ccc(CN3CCN(C)CC3)c(C(F)(F)F)c2)cc1Nc1nccc(-c2cccnc2)n1` [Flumatinib] yielded a cell viability of 1.15. `Cc1ccc(C(=O)Nc2ccc(CN3CCN(C)CC3)c(C(F)(F)F)c2)cc1C#Cc1cnc2[nH]ncc2c1` showed a cell viability of 0.423. `Cc1ccc(C(=O)Nc2ccc(CN3CCN(C)CC3)c(C(F)(F)F)c2)cc1C#Cc1cnc2[nH]ncc2c1` [GZD824 Dimesylate] was tested, and the cell viability was 0.33. `Cc1ccc(C(=O)Nc2ccc(CN3CCN(C)CC3)c(C(F)(F)F)c2)cc1C#Cc1cnc2cccnn12` [Ponatinib] was tested, and the cell viability was 0.834. Molecule `CCN1CCN(Cc2ccc(NC(=O)c3ccc(C)c(NC(=O)c4cncc(-c5cccs5)c4)c3)cc2C(F)(F)F)CC1` has a cell viability of 0.789. Work on `CS(=O)(=O)Nc1ccc([N+](=O)[O-])cc1OC1CCCCC1` yielded a cell viability of 1.12. For `S=C(N/N=C1/CCCc2cccnc21)N1CCN(c2ccccn2)CC1`, the cell viability was 1.09. `Cc1ccc(/C(=C\CN2CCCC2)c2ccccn2)cc1` [Triprolidine hydrochloride] showed a cell viability of 1.18. With `C/C(=N\NC(=S)N1CCC1)c1ccccn1` the cell viability was 0.362. `Cn1c(O)c(C2=c3ccccc3=NC2=O)c2ccccc21` [Methylisoindigotin] showed a cell viability of 0.85. Molecule `CC(C)=CCc1cc2c(cc1O)oc(=O)c1c3ccc(O)cc3oc21` [Psoralidin] has a cell viability of 1.15. `CC(C)c1nc(CN(C)C(=O)N[C@@H](CCN2CCOCC2)C(=O)N[C@H](CC[C@H](Cc2ccccc2)NC(=O)OCc2cncs2)Cc2ccccc2)cs1` [Cobicistat] gave a cell viability of 1.02. Molecule `COc1ccc(C[C@H](NC(=O)[C@H](C)NC(=O)CN2CCOCC2)C(=O)N[C@@H](Cc2ccccc2)C(=O)C2(C)CO2)cc1` (stereo in doubt) has a cell viability of 1.03. `CC(C)C[C@H](NC(=O)[C@H](CCc1ccccc1)NC(=O)CN1CCOCC1)C(=O)N[C@@H](Cc1ccccc1)C(=O)N[C@@H](CC(C)C)C(=O)[C@@]1(C)CO1` [Carfilzomib] was tested, and the cell viability was 0.116. `N[C@@H](CSCCB(O)O)C(=O)O` was tested, and the cell viability was 0.835. `O=C(O)Cn1c2c(c3cc(F)ccc31)CN(C(=O)c1cccc3ccccc13)CC2` [Setipiprant] showed a cell viability of 1.18. `CC(C)(C)c1ccc(C(=O)NC(=S)Nc2ccc(N)cc2)cc1` [Tenovin3] gave a cell viability of 0.734. `CCCCCCCCCCCCCC(=S)NCCCC[C@H](NC(=O)OCc1ccccc1)C(=O)Nc1ccccc1` [Thiomyristoyl] gave a cell viability of 1.11. With `C/C=C1\NC(=O)[C@H]2CSSCC/C=C/[C@H](CC(=O)N[C@H](C(C)C)C(=O)N2)OC(=O)[C@H](C(C)C)NC1=O` [Romidepsin] the cell viability was 0.116. `O=c1nc(N2CCN(CC3CCCCC3)CC2)sc2c([N+](=O)[O-])cc(C(F)(F)F)cc12` was tested, and the cell viability was 0.985. `CCC(Sc1nnc2c(n1)[nH]c1ccccc12)C(=O)N1c2ccccc2Sc2ccccc21` (configuration not stated) [Inauhzin] gave a cell viability of 1.06. Work on `CC[C@@]1(O)C(=O)OCc2c1cc1n(c2=O)Cc2cc3cc(O)ccc3nc2-1` [Hydroxy Camptothecine] yielded a cell viability of 0.255. `CCc1c2c(nc3ccc(O)cc13)-c1cc3c(c(=O)n1C2)COC(=O)[C@]3(O)CC` showed a cell viability of 0.263. With `CC[C@@]1(O)C(=O)OCc2c1cc1n(c2=O)Cc2cc3c(CN(C)C)c(O)ccc3nc2-1` [Topotecan hydrochloride] the cell viability was 0.245. `CC[C@@]1(O)C(=O)OCc2c1cc1n(c2=O)Cc2cc3cc(O)ccc3nc2-1` [10-Hydroxycamptothecin] was tested, and the cell viability was 0.304. `CCc1c2c(nc3ccc(OC(=O)N4CCC(N5CCCCC5)CC4)cc13)-c1cc3c(c(=O)n1C2)COC(=O)[C@]3(O)CC` [Irinotecan] gave a cell viability of 1.07. `CCc1c2c(nc3ccc(OC(=O)N4CCC(N5CCCCC5)CC4)cc13)-c1cc3c(c(=O)n1C2)COC(=O)[C@]3(O)CC` [Irinotecan hydrochloride trihydrate] was tested, and the cell viability was 1.05. `COc1ccc(S(=O)(=O)NCc2ccc(C(=O)NCCc3ccc(Cl)cn3)cc2)cc1` gave a cell viability of 1.14. In the case of `CN1CCN(c2ccc(C(=O)Nc3cc(-c4cccc(NS(=O)(=O)c5ccccc5)c4)[nH]n3)cc2)CC1`, the cell viability is reported as 0.98. `CC(C)Cc1ccc(-c2nc(-c3ccc(CN4CC(C(=O)O)C4)c(F)c3)no2)cc1` [S1p-receptor-agonist-1] gave a cell viability of 1.03. With `OC(CCN1CCCCC1)(c1ccccc1)C1CCCCC1` (racemic) [DL-trihexyphenidyl hydrochloride] the cell viability was 0.964. For `CCCC[S+]([O-])c1sc2nc(-c3cccs3)cc(-c3ccccc3)c2c1N` (configuration not stated), the cell viability was 1.
